Measured values reported in PubChem BioAssay (NCATS).
Results filed as inconclusive are left out. Where a call stands in place of a potency, no number is given. Activity calls are given as the source filed them. Unless noted, calls come from the whole dose curve; as a rule, active = well fitted curve in the direction sought with a large enough effect; inconclusive = small, poorly fitted or top-dose-only effect, or another doubt; inactive = no such curve, though single readings can be large; an effect the other way counts as inactive or inconclusive.

How the values were obtained:
[1] = Cytometric Cell-Based qHTS for Inhibitors of the mTORC1 Signaling Pathway in MEF (Tsc2-/-, p53-/-) Cells (AID 2660);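 note: percent of cells above a phospho-rpS6 to PI ratio cutoff in each well; series mostly up to about 38 µM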
How it was run: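 Readout: Alexa-488 phospho-rpS6 (Ser235/236) intensity divided by PI intensity, thresholded against 7.5 nM rapamycin wells and reported as % positive cells. PI cell count served as the viability measure. Compound exposure was 24 hrs at 37 degree Celsius.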

[2] = High Content Imaging Cell-Based qHTS for Inhibitors of the mTORC1 Signaling Pathway in MEF (Tsc2-/-, p53-/-) Cells (AID 2666);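 note: percent of cells scored positive for phospho-rpS6 Ser235/236 immunostaining by imaging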
How it was run: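 Phospho-rpS6 (Ser235/236) immunofluorescence, normalized and scored as % positive cells using rapamycin and DMSO controls, was read in empty-vector Tsc2-/-, p53-/- MEFs after 24 h compound exposure at 37 C; propidium iodide counted cells.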

[3] = High Content Imaging Cell-Based qHTS for Inhibitors of the mTORC1 Signaling Pathway in MEF Cells (AID 2667); note: potency is the fitted concentration of half-maximal effect
How it was run: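 WT MEFs (Tsc2-/-, p53-/- re-expressing Tsc2), in DMEM + 10% FBS, were treated with compound for 24 h at 37 C. Cells were then fixed and stained for phospho-rpS6 Ser235/236 with propidium iodide as cell count. Values are % positive cells, with thresholds set against rapamycin-treated cells.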

[4] = Cytometry Cell-Based qHTS for Inhibitors of the mTORC1 Signaling Pathway in MEF cells (AID 2668); note: potency is the fitted concentration of half-maximal effect
How it was run: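 MEFs (Tsc2-/-, p53-/- stably expressing WT Tsc2) treated 24 h at 37 degree Celsius, fixed, stained with Alexa-488 anti-phospho-rpS6 Ser235/236 and propidium iodide; Acumen laser scanning. Reported as % positive cells, phospho-S6 normalized to PI.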

[5] = target: Ubiquitin carboxyl-terminal hydrolase 2 (Homo sapiens) (UniProt O75604); experiment: qHTS Validation Assay for Inhibitors of Ubiquitin-specific Protease USP2a Using CHOP2 as the Reporter (AID 463106)
Chain of Ubiquitin carboxyl-terminal hydrolase 2 (Homo sapiens) (O75604 whole entry, looked up): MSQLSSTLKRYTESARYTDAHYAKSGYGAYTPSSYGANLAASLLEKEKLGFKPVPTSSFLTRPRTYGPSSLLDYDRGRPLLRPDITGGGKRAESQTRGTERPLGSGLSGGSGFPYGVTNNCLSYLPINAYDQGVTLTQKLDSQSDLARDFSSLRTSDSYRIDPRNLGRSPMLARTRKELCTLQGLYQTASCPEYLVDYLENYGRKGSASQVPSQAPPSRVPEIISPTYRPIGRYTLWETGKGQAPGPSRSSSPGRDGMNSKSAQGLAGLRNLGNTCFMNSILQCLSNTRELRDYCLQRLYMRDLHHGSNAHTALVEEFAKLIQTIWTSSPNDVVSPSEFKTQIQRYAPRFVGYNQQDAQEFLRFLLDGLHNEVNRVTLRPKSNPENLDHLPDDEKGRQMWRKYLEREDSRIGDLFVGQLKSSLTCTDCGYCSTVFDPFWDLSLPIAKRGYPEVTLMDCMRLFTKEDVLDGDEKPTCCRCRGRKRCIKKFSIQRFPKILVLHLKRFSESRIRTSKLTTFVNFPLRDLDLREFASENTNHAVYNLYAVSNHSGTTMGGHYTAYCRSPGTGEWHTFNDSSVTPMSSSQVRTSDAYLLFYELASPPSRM
How it was run: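 USP2 core (10 nM final) was preincubated with compound 30 min at RT in pH 8.0 Tris/CaCl2/beta-ME/CHAPS buffer. Ub-CHOP2 and reporter substrate (25 nM final each) were then added, with fluorescence (Ex 485/Em 531) read after 60 min. Data were normalized to NEM full inhibition and fitted to concentration-response curves.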

[6] = target: DNA polymerase III PolC-type (Bacillus subtilis (strain 168)) (UniProt P13267); experiment: qHTS Validation Assay for the Inhibitors of DNA Replication in Gram-Positive Bacteria (AID 485295);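 note: PicoGreen fluorescence of double-stranded DNA made on primed circular M13 template; series mostly up to about 57 µM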
Chain of DNA polymerase III PolC-type (Bacillus subtilis (strain 168)) (P13267 whole entry, looked up): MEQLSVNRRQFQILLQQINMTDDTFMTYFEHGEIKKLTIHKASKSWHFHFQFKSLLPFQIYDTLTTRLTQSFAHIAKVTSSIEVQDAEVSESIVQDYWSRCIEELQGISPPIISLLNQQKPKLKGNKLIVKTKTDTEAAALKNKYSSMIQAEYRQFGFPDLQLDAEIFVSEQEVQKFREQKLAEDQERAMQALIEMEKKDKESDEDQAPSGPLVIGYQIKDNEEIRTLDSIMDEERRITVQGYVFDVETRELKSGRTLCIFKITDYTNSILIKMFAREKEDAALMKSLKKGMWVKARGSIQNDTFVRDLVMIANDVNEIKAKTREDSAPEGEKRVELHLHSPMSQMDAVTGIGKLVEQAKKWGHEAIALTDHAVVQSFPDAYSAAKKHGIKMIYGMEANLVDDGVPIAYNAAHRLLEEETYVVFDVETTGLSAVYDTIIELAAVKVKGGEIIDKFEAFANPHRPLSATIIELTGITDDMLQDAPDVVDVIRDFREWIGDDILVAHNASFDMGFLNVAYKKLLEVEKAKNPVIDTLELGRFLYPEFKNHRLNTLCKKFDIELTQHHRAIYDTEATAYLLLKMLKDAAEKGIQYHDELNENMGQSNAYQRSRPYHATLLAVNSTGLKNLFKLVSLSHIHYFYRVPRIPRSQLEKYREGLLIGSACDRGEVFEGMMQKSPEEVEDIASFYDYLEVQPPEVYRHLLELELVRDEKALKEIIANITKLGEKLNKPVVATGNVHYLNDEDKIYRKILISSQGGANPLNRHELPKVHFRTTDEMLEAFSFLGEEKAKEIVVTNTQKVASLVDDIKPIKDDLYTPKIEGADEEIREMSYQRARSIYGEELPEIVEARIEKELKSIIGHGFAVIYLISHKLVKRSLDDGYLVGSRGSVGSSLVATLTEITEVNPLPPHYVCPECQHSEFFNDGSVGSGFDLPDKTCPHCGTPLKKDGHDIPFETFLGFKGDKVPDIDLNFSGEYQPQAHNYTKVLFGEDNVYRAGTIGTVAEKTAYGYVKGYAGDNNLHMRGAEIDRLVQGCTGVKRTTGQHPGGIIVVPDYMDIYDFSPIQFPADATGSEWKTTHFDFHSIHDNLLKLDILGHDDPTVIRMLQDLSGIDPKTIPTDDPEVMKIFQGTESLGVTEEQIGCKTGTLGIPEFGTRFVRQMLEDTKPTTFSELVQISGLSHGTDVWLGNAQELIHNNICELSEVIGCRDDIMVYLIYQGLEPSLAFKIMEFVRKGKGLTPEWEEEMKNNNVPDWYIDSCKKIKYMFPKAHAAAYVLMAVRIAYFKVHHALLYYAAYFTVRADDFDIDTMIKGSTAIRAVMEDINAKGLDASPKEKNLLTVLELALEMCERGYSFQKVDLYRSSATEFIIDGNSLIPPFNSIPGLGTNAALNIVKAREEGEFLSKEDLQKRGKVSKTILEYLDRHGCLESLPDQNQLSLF
How it was run: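 Reconstituted B. subtilis Pol III holoenzyme (PolC, beta clamp, SSB, primase) preincubated with compound, then M13Gori single-stranded circular template with dNTPs/NTPs added; room temperature reaction. Stopped with EDTA/PicoGreen; dsDNA fluorescence read, EDTA as full-inhibition control.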

[7] = target: Tumor susceptibility gene 101 protein (Homo sapiens) (UniProt Q99816); experiment: qHTS Validation Assay for Iinhibitors of HIV-1 Budding by Blocking the Interaction of PTAP/TSG101 (AID 485342; calls by dose curve)
Chain of Tumor susceptibility gene 101 protein (Homo sapiens) (Q99816 whole entry, looked up, the tested form may be a part): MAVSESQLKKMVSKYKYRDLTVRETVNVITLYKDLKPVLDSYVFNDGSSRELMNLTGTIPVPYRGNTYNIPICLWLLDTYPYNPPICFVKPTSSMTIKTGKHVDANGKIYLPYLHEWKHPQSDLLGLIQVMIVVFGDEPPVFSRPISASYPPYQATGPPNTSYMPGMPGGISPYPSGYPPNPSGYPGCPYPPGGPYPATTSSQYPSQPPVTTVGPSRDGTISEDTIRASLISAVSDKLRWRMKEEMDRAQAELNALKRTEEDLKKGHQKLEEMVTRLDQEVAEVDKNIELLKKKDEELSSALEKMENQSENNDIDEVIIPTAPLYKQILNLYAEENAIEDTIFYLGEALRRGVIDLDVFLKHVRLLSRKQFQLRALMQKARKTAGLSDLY
How it was run: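 Tsg101 binding domain (10 uM) with FITC-labeled PTAP peptide (50 nM) in HEPES pH 7.5 buffer, 20 min at r.t. with compounds. Binding measured by fluorescence polarization.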

[8] = qHTS Validation Assay to Find Inhibitors of Chronic Active B-Cell Receptor Signaling (AID 485345; active = well fitted curve in the direction sought with a large enough effect in the main read-out, with a control signal flat, not every such curve was filed as active)
How it was run: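 TMD8 ABC-DLBCL cells stably carrying doxycycline-inducible IkappaBalpha–green luciferase fusion plus unfused red luciferase; compounds 46 uM to 3 nM, 4 h at 37C with doxycycline. Corrected green/red luminescence ratio normalized to 10 uM MG-132 and basal cell wells; curves fitted.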

[9] = Validation screen for small molecules that induce DNA re-replication in MCF 10A normal breast cells (AID 463097); note: nearly all actives have a fitted effect of over 60% in size; note: potency is the fitted concentration of half-maximal effect
How it was run: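 MCF 10A cells exposed to compound 48 hr at 37 C, 5% CO2, then Hoechst-stained 40 min. Laser-scanning imaging of nuclear DNA content (405 nm ex, 500-530 nm em); re-replication scored as rise in nuclei with elevated fluorescence intensity.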

| SMILES | outcome [1] | Potency [2] | Potency [3] | Potency [4] | Potency [5] | Potency [6] | outcome [7] | outcome [8] | Potency [9] |
| --- | --- | --- | --- | --- | --- | --- | --- | --- | --- |
| Nc1nc2c(nc(Br)n2C2OC3COP(=O)(O)O[C@@H]3C2O)c(=O)[nH]1 (some centres not stated) | inactive | inactive | inactive | inactive | inactive | inactive | inactive | inactive | – |
| CCCCCCCCCCCCCCCCCCOC[C@H](COP(=O)([O-])OCC[N+](C)(C)C)OC | inactive | inactive | inactive | inactive | inactive | – | inactive | – | – |
| Nc1nc2c(cnn2CCc2ccccc2)c2nc(-c3ccco3)nn12 | inactive | inactive | inactive | inactive | – | inactive | inactive | – | – |
| CCCc1c(-c2ccc(O)cc2)nn(-c2ccc(O)cc2)c1-c1ccc(O)cc1 | inactive | inactive | inactive | inactive | – | inactive | inactive | – | – |
| N=C(N)c1ccc(OCCCCCOc2ccc(C(=N)N)cc2)cc1 (tested in a mixture with another compound) | inactive | inactive | 11.7 µM (active) | 10.4 µM (active) | inactive | inactive | inactive | inactive | – |
| Nc1ccc2c3c(cccc13)C(=O)NC2=O | inactive | inactive | inactive | – | – | inactive | – | – | inactive |
| COc1cc(C(O)C(=O)O)ccc1O (configuration not stated) | inactive | inactive | inactive | – | inactive | inactive | inactive | inactive | inactive |
| CCn1c(=O)[nH]c2cc(Cl)c(Cl)cc21 | inactive | inactive | inactive | – | – | inactive | inactive | – | inactive |
| O=C(O)Cc1ccc(O)c(O)c1 | inactive | inactive | inactive | – | inactive | inactive | inactive | inactive | inactive |
| CC#CCOC(=O)c1c(C)nc2sc3c(c2c1N)CCC(O)C3 (configuration not stated) | inactive | inactive | inactive | inactive | – | inactive | inactive | inactive | – |
| CCCCCC[C@@H]([C@@H](C)O)n1cnc2c(N)ncnc21 | inactive | inactive | inactive | – | inactive | inactive | – | inactive | inactive |
| CCN(CC)CCOC(=O)c1cc(Cl)c(N)cc1OC | inactive | inactive | inactive | – | inactive | inactive | inactive | inactive | inactive |
| C[C@H]1CC2C3CCC4=CC(=O)C=C[C@]4(C)[C@@]3(Cl)[C@@H](O)C[C@]2(C)[C@@]1(O)C(=O)CO (some centres not stated) | inactive | inactive | inactive | inactive | – | inactive | inactive | – | – |
| CC(=O)/C(C)=N/O | inactive | inactive | inactive | – | inactive | inactive | inactive | inactive | inactive |
| O=C(O)CCC/C=C\C[C@@H]1[C@@H](/C=C/[C@H](O)C2Cc3ccccc3C2)[C@@H](F)C[C@@H]1O | inactive | inactive | inactive | inactive | – | inactive | – | inactive | – |
| N[C@H](C(=O)O)[C@H]1C[C@@H]1C(=O)O | inactive | inactive | inactive | – | inactive | inactive | inactive | inactive | inactive |
| c1ccc(CN2CCC3(CCCc4ccccc43)CC2)cc1 | inactive | inactive | inactive | – | inactive | inactive | inactive | inactive | inactive |
| CC1=C(/C=C/C(C)=C/C=C/C(C)=C\C(=O)O)C(C)(C)CCC1 | inactive | inactive | inactive | – | inactive | inactive | inactive | – | inactive |
| Cn1c(=O)c2[nH]c(-c3ccc(S(=O)(=O)O)cc3)nc2n(C)c1=O | inactive | inactive | inactive | – | inactive | inactive | inactive | – | inactive |
| NCCNS(=O)(=O)c1cccc2c(Cl)cccc12 | inactive | inactive | 16.5 µM (active) | – | inactive | inactive | inactive | – | inactive |
| O=c1cc(-c2ccccc2)[nH]c2nc(Cl)ccc12 | inactive | inactive | inactive | – | inactive | inactive | inactive | inactive | 6.31 µM (active) |
| CCCCCCCCCCC/C=C\C(C)(C)/C=C\CCCC(=O)O | inactive | inactive | inactive | inactive | – | inactive | inactive | inactive | – |
| C=CCN1CCc2cc(O)c(O)cc2C(c2ccccc2)C1 (configuration not stated) | inactive | inactive | inactive | – | inactive | inactive | inactive | inactive | inactive |
| CCCCCCN(CCCCCC)C(=O)Cc1c(-c2ccc(F)cc2)[nH]c2ccccc12 | inactive | inactive | inactive | – | inactive | inactive | inactive | inactive | inactive |
| C/C(=C\c1ccc(C(=O)O)cc1)c1ccc2c(c1)C(C)(C)CCC2(C)C | inactive | inactive | inactive | – | – | inactive | inactive | – | 11.2 µM (active) |
| Cc1ccc([N+](=O)[O-])cc1S(=O)(=O)N(C)C | inactive | inactive | inactive | – | inactive | inactive | – | – | inactive |
| Nc1ncnc2c1nc(Sc1ccc(Cl)cc1)n2[C@H]1OC2COP(=O)(O)O[C@@H]2C1O (some centres not stated) | inactive | inactive | inactive | inactive | – | inactive | inactive | – | – |
| Fc1ccc(CN(C2=NCCN2)c2c(Cl)cccc2Cl)cc1 | inactive | inactive | inactive | – | inactive | inactive | inactive | inactive | inactive |
